These results are taken from PubChem BioAssay (NCATS).

Experiment [1] is described as follows: Confirmation and Secondary Assay for Modulators of Hemoglobin Beta Chain Splicing at IVS2 705 locus (AID 930).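 Further: HeLa cells stably expressing the EGFP-705 splicing reporter; GFP fluorescence per well restored by corrected splicing of the IVS2-705 intron in EGFP; % of control where 0% means no effect.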 A digest of the protocol:
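Splice-correction reporter: EGFP cDNA split by beta-globin intron 2 bearing the 705 mutation, stably in HeLa. Compound incubation 2 days, 37C; fluorescent objects 5-250 µm summed per well.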

Experiment [2] is described as follows: qHTS Assay for Lipid Storage Modulators (AID 1519; calls by dose curve; on activity change, negative = inhibition: on the % scale 0 is the no-effect control and ±100 the full control effect). Particulars: Drosophila S3 cells, BODIPY lipid droplet/cell ratio, laser cytometry, cells loaded with oleic acid; for activity change, negative = inhibition: at 57.5 µM (top of the series). A digest of the protocol: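 Cells seeded at 5,000 per well were treated with compounds over a concentration series and loaded with oleic acid (400 uM, as added). Lipid droplet fluorescence (488 nm excitation, 500-530 nm channel) was read by laser-scanning cytometry and normalized to 20 uM Triacsin C.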
For orientation: qHTS replaces the single test concentration by a dilution series.

The nature of experiment [3]: qHTS profiling for inhibitors of Plasmodium falciparum proliferation (AID 504749).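 Further: 0% = DMSO vehicle and full inhibition = artemisinin control; nearly all actives have a fitted effect of over 60% in size.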 Particulars: P. falciparum in erythrocytes, SYBR Green DNA, 72 h, at 28.7 µM (top of the series). In short, it runs like this:
(§1)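 In a 72 h erythrocytic culture (37 C, humidified, 5% CO2) at 2.5% hematocrit and 0.3% starting parasitemia, compounds were tested; SYBR Green I in detergent lysis buffer stained parasite DNA overnight.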

The test system of the next experiment is C2A. Described as above. Conditions: P. falciparum in erythrocytes, SYBR Green DNA, 72 h; series mostly up to 12.8 µM. In short, it runs like this: as §1
In the next experiment the test system is CP185. Described as above. Particulars: P. falciparum in erythrocytes, SYBR Green DNA, 72 h; series mostly up to 12.8 µM. A digest of the protocol:
as §1

Another experiment has as its system CP201. The description is as above. Particulars: P. falciparum in erythrocytes, SYBR Green DNA, 72 h; series mostly up to 12.8 µM. A digest of the protocol: as §1
In another experiment the test system is CP211. The experiment is described as above. Conditions: P. falciparum in erythrocytes, SYBR Green DNA, 72 h; series mostly up to 12.8 µM. In short, it runs like this: as §1
Another experiment concerns CP238. Described as above. Particulars: P. falciparum in erythrocytes, SYBR Green DNA, 72 h; series mostly up to 12.8 µM. A digest of the protocol:
as §1

A further experiment has as its system CP262. The description is as above. Particulars: P. falciparum in erythrocytes, SYBR Green DNA, 72 h; series mostly up to 12.8 µM. A digest of the protocol: as §1
Another experiment concerns CP268. The experiment is described as above. Particulars: P. falciparum in erythrocytes, SYBR Green DNA, 72 h; series mostly up to 12.8 µM. In short, it runs like this:
as §1

Another experiment has as its system CP269. Described as above. Particulars: P. falciparum in erythrocytes, SYBR Green DNA, 72 h; series mostly up to 12.8 µM. A digest of the protocol:
as §1

For the next experiment, the system named is CP305. The description is as above. Conditions: P. falciparum in erythrocytes, SYBR Green DNA, 72 h; series mostly up to 12.8 µM. A digest of the protocol: as §1
The test system of another experiment is CP315. Described as above. Conditions: P. falciparum in erythrocytes, SYBR Green DNA, 72 h; series mostly up to 12.8 µM. A digest of the protocol: as §1
For the next experiment, the system named is CP325. Described as above. Conditions: P. falciparum in erythrocytes, SYBR Green DNA, 72 h; series mostly up to 12.8 µM. In short, it runs like this: as §1
A further experiment relates to CP329. The experiment is described as above. Conditions: P. falciparum in erythrocytes, SYBR Green DNA, 72 h; series mostly up to 12.8 µM. A digest of the protocol:
as §1

A further experiment has as its system FAB9. Described as above. Conditions: P. falciparum in erythrocytes, SYBR Green DNA, 72 h; series mostly up to 12.8 µM. In short, it runs like this:
as §1

A further experiment deals with JCK. Described as above. Particulars: P. falciparum in erythrocytes, SYBR Green DNA, 72 h; series mostly up to 12.8 µM. In short, it runs like this:
as §1

The subject of another experiment is PC15. The experiment is described as above. Conditions: P. falciparum in erythrocytes, SYBR Green DNA, 72 h; series mostly up to 12.8 µM. A digest of the protocol: as §1
Another experiment concerns PC49. The description is as above. Particulars: P. falciparum in erythrocytes, SYBR Green DNA, 72 h; series mostly up to 12.8 µM. A digest of the protocol:
as §1

Experiment [4] concerns the target Ubiquitin carboxyl-terminal hydrolase 1 (Homo sapiens) (UniProt O94782). The experiment in a line: Inhibitors of USP1/UAF1: Pilot qHTS (AID 504865). Further: nearly all actives have a fitted effect of over 35% in size. Further: potency means the concentration at half of the fitted maximal effect.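 On activity change, negative = inhibition: rhodamine fluorescence freed from ubiquitin-rhodamine substrate followed over time; top concentration of the series differs between compounds; on the % scale 0 is the no-effect control and ±100 the full control effect.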 A digest of the protocol: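 1nM USP1/UAF1 + cpd, 15 min RT; start w/ Ub-Rho 150nM final; kinetic FL 480/540 nm, 6 reads q60 s. Buffer 50mM HEPES pH 7.8, 0.5mM EDTA, 1mM TCEP, 0.01% Tween-20, 0.1 mg/ml BSA.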
Setting [5] is: measured here: cell count channel max response.
Setting [6] is: measured here: lipid channel max response.

The structures appear in SMILES notation. Records with an inconclusive call do not appear. Active and inactive are the calls of the source. Unless noted, the call rests on the fitted dose curve; in most records, active means well fitted curve in the direction sought with a large enough effect; inconclusive means small, poorly fitted or top-dose-only effect, or another doubt; inactive means no such curve, though single readings can be large; an effect the other way counts as inactive or inconclusive.

Chain of Ubiquitin carboxyl-terminal hydrolase 1 (Homo sapiens) (O94782 whole entry, looked up): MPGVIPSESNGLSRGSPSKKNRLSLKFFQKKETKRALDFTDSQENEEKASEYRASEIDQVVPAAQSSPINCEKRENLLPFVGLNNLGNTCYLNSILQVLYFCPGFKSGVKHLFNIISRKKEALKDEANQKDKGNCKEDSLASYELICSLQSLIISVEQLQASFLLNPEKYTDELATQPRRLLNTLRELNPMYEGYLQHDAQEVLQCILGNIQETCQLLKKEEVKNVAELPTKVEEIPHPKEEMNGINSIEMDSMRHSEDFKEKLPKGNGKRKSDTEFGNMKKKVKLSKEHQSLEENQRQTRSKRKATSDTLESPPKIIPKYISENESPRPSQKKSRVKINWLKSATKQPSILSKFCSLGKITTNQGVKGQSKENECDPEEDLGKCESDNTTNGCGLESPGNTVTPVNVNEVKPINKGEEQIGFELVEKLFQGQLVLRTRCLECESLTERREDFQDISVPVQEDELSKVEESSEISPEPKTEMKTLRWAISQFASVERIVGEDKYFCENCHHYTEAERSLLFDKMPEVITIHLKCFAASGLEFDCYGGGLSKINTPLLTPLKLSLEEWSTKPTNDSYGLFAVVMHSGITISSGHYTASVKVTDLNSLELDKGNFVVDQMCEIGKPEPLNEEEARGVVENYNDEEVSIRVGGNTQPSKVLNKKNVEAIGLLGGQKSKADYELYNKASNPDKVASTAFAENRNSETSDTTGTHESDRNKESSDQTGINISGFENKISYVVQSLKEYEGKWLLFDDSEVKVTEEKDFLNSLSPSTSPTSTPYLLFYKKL

With `COc1ccc(-c2cc(=O)c3c(O)cc(O[C@H]4OC(COC5OC(C)C(O)C(O)[C@H]5O)C(O)C(O)C4O)cc3o2)cc1O` (some centres undefined), the Potency result (in experiment [1]; in the experiment with C2A; with CP185; in the experiment on CP201; in the experiment with CP211; with CP238) was “inactive” in each case. In addition, the Potency result in the experiment on CP262, in the experiment with CP268, in the experiment with CP269, in the experiment on CP305, with CP315 and in the experiment on CP325 was “inactive” each time. For the same compound, the Potency result in the experiment with CP329, in the experiment on FAB9, with JCK, with PC15 and with PC49 was “inactive” throughout. Besides, the activity change, negative = inhibition in [2] was 5.51% (inactive). Moreover, the max response in experiment [2] (setting [5]) came out at 6.56%; in [2] (setting [6]), 15.8%. Also, the activity, negative = inhibition in experiment [3] (parasite line A) was 15% (inactive); in [3] (parasite line B), 23.4% (inactive).

On to `CC[C@H](CC[C@@H](C)C1CC[C@H]2[C@@H]3CC=C4C[C@@H](O)CC[C@]4(C)[C@H]3CC[C@]12C)C(C)C` (some centres undefined), for which, in experiment [2], the activity change, negative = inhibition was -0.0175% (inactive). The max response in [2] (setting [5]) worked out at 43.5%; in experiment [2] (setting [6]) it was 42.8%. Further, the Potency result in experiment [4] is “inactive”.

Consider `CC(=O)OCC(=O)[C@@]12OC3(CCCC3)OC1CC1C3CCC4=CC(=O)C=C[C@@]4(C)[C@]3(F)C(O)C[C@]12C` (some centres undefined), for which the Potency result (in experiment [1]; in the experiment with C2A; in the experiment with CP185; with CP201; in the experiment with CP211; in the experiment on CP262) was “inactive” each time. Also, the Potency result with CP268, in the experiment on CP269, in the experiment on CP305, in the experiment with CP315, in the experiment on CP325 and with CP329 was “inactive” throughout. Also, the Potency entry in the experiment with FAB9, in the experiment on JCK, in the experiment with PC15 and in the experiment with PC49 was “inactive” throughout. Further, in experiment [2], the activity change, negative = inhibition is 9.16% (inactive). The max response was -2.26% in experiment [2] (setting [5]) and 7.71% in [2] (setting [6]).

`C=Cc1c(C)/c2[n-]/c1=C\c1[n-]c(c(CC)c1C)/C=c1\[n-]c3c(c1C)C(=O)C(C(=O)[O-])C=3c1[n-]c(c(C)c1CCC(=O)[O-])\C=2.[Cu].[Na+].[Na+]` (centres undefined): the Potency result (in experiment [1]; in the experiment with C2A; in the experiment on CP185; in the experiment on CP201; in the experiment with CP211; in the experiment on CP262) was “inactive” throughout. Moreover, the Potency entry with CP268, in the experiment on CP269, in the experiment with CP305, in the experiment on CP325, in the experiment on CP329 and in the experiment with FAB9 was “inactive” throughout. Besides, the Potency entry in the experiment with JCK and in the experiment on PC49 was “inactive” each time. Besides, in [2], the activity change, negative = inhibition was 23.5% (inactive). The max response in [2] (setting [5]) is -5.82%; in [2] (setting [6]), 20.1%. In experiment [4], the Potency was 20 µM (active). Besides, the activity, negative = inhibition in experiment [3] (parasite line A) was -17.5% (inactive).

Consider `C[C@@]12CCC(=O)C=C1C=CC1C2CC[C@]2(C)C1CC[C@@]21CCC(=O)O1` (some centres undefined), for which the Potency result (in [1]; in [4]; in the experiment on CP201; with CP211; in the experiment with CP238; with CP262) was “inactive” throughout. Moreover, the Potency result with CP268, in the experiment with CP269, in the experiment with CP305, in the experiment with CP315, with CP325 and in the experiment on CP329 was “inactive” each time. The Potency entry in the experiment on FAB9, in the experiment on JCK, in the experiment on PC15 and with PC49 was “inactive” in each case. Further, in experiment [2], the activity change, negative = inhibition was 7.74% (inactive). For the same compound, the results for the max response in experiment [2] (setting [5]) and in [2] (setting [6]) were 3.63% and 12.9%, respectively. In addition, the activity, negative = inhibition in [3] (parasite line B) was -24.2% (inactive).

In the case of `CCC1OC(=O)CC(O)C(C)[C@@H](O[C@@H]2OC(C)[C@H](O[C@@H]3C[C@@](C)(O)C(O)C(C)O3)C(N(C)C)C2O)[C@H](CC=O)CC(C)C(=O)/C=C/C(C)=C/[C@@H]1COC1OC(C)C(O)C(OC)[C@@H]1OC` (some centres undefined), the Potency entry (in experiment [1]; in [4]; with FAB9; in the experiment on JCK; with PC15; in the experiment on PC49) was “inactive” each time. Moreover, in experiment [2], the activity change, negative = inhibition was 0.0526% (inactive). In addition, the max response in experiment [2] (setting [5]) was -1.62%; in [2] (setting [6]), 4.9%.

As for `O=C(O)C1=C[C@@H](O)[C@@H](O)[C@H](O)C1`, in experiment [2], the activity change, negative = inhibition is 5.96% (inactive). Besides, the max response in experiment [2] (setting [5]) stood at 13.7%; in [2] (setting [6]) it was 21.4%. Besides, the Potency entry in [4] was “inactive”.

With `C=C1CC/C=C(\C)CC[C@@H]2[C@@H]1CC2(C)C`, the activity change, negative = inhibition in experiment [2] is -10.6% (inactive). Further, the max response was -19.4% in experiment [2] (setting [5]) and -26.5% in [2] (setting [6]). In addition, the Potency result in experiment [4] is “inactive”.

Take `COc1ccc2cc(C(C)CO)ccc2c1` (centres undefined): the Potency result (in [1]; in experiment [4]; in the experiment with C2A; in the experiment on CP185; in the experiment on CP201; in the experiment on CP211) was “inactive” each time. The Potency entry in the experiment with CP238, in the experiment with CP262, with CP268, in the experiment on CP269, in the experiment with CP305 and in the experiment on CP315 was “inactive” each time. In addition, the Potency result in the experiment with CP325, in the experiment with CP329, in the experiment with FAB9, with JCK, in the experiment with PC15 and in the experiment on PC49 was “inactive” each time. Also, the activity change, negative = inhibition in experiment [2] is 8.58% (inactive). The max response in experiment [2] (setting [5]) came out at 13.8%; in experiment [2] (setting [6]) it was 24.6%. The results for the activity, negative = inhibition in experiment [3] (parasite line A) and in experiment [3] (parasite line B) were 12.4% (inactive) and 6.41% (inactive), respectively.
